# Compound activity (PubChem BioAssay)
# DT40 TDP1 CPT: DT40-hTDP1 cell growth loss with CPT. chicken DT40 Tdp1-/-;hTDP1 cells + 20 nM CPT, ATP luminescence, 48 h. 420,000 compounds, 12% hits. Potency, µM (series often up to 46.2 µM), without a hit: top-dose activity change, negative = growth inhibition, hits mostly inhibitors; note: % is set by controls: 0 for no effect and ±100 for the full control effect; nearly all actives have a fitted effect of over 55% in size
#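 Chicken DT40 Tdp1-/- cells stably complemented with human TDP1 were seeded at 400 cells/well in medium containing 20 nM camptothecin, exposed to pin-transferred compounds, and grown at 37 °C for at least 48 hr. Viability was read as ATP luminescence.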
# TGFb inhibitor: inhibitors of TGF-b signaling. HepG2 CAGA-GFP TGF-b/SMAD3 reporter, GFP fluorescence, 18 h; TGF-beta stimulated, 500 pg/mL final. Potency, µM (highest dose often 46.1 µM), inactives show at the highest dose activity, negative = inhibition, hits mostly inhibitors. 410,000 compounds, 1.2% hits; note: % is set by controls: 0 for no effect and ±100 for the full control effect; nearly all actives have a fitted effect of over 65% in size
#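 TGF-beta reporter screen: HEPG2 CAGA-GFP, 1% FBS, 500 pg/mL TGF-beta final, 18 h; per-cell GFP summed per well; curves fitted and categorized by class.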
# HT1080NT lethal: kills 2HG-producing HT-1080-NT fibrosarcoma cells; HT-1080-NT fibrosarcoma viability, CellTiter-Glo ATP luminescence, 48 h; Potency, µM (highest dose often 46.1 µM), for the others: at the highest dose activity, negative = less viability, actives largely listed as cytotoxic; 360,000 compounds, 1.6% hits; AID 686970;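 note: NT is the 2HG producing partner of a matched IDH1 knockdown line; 0% = DMSO-treated cells and -100% = media-only wells without cells; nearly all actives have a fitted effect of over 55% in size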
#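 Toxicity toward the 2HG-producing NT line was scored as %Activity, normalised to DMSO and no-cell wells, from CellTiter-Glo luminescence after 48 hours' treatment.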
# HT1080 IDH1KD tx: toxicity to HT-1080 IDH1 knockdown cells (counter line); 360,000 compounds, 2% hits; Potency, µM (top dose mostly 46.1 µM), for inactives: top-dose activity, negative = toxicity, actives largely listed as cytotoxic; AID 686971; HT-1080 IDH1 knockdown viability, ATP luminescence, 48 h;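 note: 0% = DMSO wells and -100% = cell-free medium wells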
#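 Cytotoxicity counter-line: IDH1KD HT-1080, 48 h, CellTiter-Glo. Curves classed by r2, magnitude and activity.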
# TDP1 cell noCPT: qHTS for Inhibitors of human tyrosyl-DNA phosphodiesterase 1 (TDP1): qHTS in cells in absence of CPT | 420,000 compounds, 15% hits | Potency, µM (titrated, usually from 46.2 µM), inactives show at the top dose activity change, negative = growth inhibition, usual class: inhibitors | AID 686978, 2013 | DT40 Tdp1-/- hTDP1 cells, no CPT, ATP luminescence, 48 h; note: % is set by controls: 0 for no effect and ±100 for the full control effect; nearly all actives have a fitted effect of over 55% in size
#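 Growth of hTDP1-complemented DT40 Tdp1-knockout cells is measured by ATP luminescence after at least 48 hr compound exposure at 37 °C, with DMSO substituting for the 20 nM CPT used in the parallel screen.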
# HepG2 tox: kills HepG2 cells in TGF-b inhibitor counter-screen | HepG2 CAGA-GFP viability, ATP luminescence, 18 h | Potency, µM (top dose mostly 46.1 µM), for inactives: at the highest dose activity change, negative = cytotoxicity, most hits filed as cytotoxic | 410,000 compounds, 0.76% hits | AID 588856
#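 CellTiter-Glo luminescence gave cytotoxicity after 18 hours at 37 degrees C. The cells were HepG2 CAGA-GFP in 1% FBS DMEM, stimulated with 500 pg/mL TGF-beta after compound addition. %Activity was normalised to no-cell wells (complete cell-killing) and DMSO (no toxicity), and curves were fitted and classified.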
# Numbers without * were called inactive; ? = inconclusive; / = no result shown; [ ] = another dose, or the depositor's remark. Only some compounds are listed: those with a hit (about 17% of all), similar ones and a draw of the others. Calls come from the whole dose curve; as a rule, active = well fitted curve in the direction sought with a large enough effect; inconclusive = small, poorly fitted or top-dose-only effect, or another doubt; inactive = no such curve, though single readings can be large; an effect the other way counts as inactive or inconclusive. Potency is the fitted concentration of half-maximal effect.
SMILES,DT40 TDP1 CPT,TGFb inhibitor,HT1080NT lethal,HT1080 IDH1KD tx,TDP1 cell noCPT,HepG2 tox
Cc1cc(C)c2c(CC(=O)N(Cc3ccc(N(C)C)cc3)Cc3ccco3)coc2c1,15µM*,?,/,/,21µM*,-27%
CCN(Cc1ccccc1)Cc1c(O)ccc2c(=O)c(-c3ccccc3OC)c(C(F)(F)F)oc12,?,?,/,/,26µM*,-16%
CSc1ncc(C(=O)Nc2ccc(F)cc2F)c(-c2ccccc2)n1,-3%,-37%,/,/,-19%,8%
COc1cccc(NC(=O)C2CCCN(c3ncnc4onc(-c5ccc(F)cc5)c34)C2)c1 (stereo not drawn),?,-26%,/,/,16µM*,-26%
OCCCCNCc1cc(Br)ccc1OCc1ccccc1,?,2%,-1%,1%,?,-5%
Cc1ccc(/C=N/Nc2nncc(-c3ccccc3)n2)o1,-5%,5%,-23%,-20%,?,16%
COc1ccc2cc3c(N)nn(C(=O)c4ccccc4Cl)c3nc2c1,1.6µM*,?,?,-9%,?,-26%
Cc1cc2c([nH]c3ccccc32)c2c1OC(C)(C)C=C2,?,?,2%,-6%,?,-61%
O=C(NCc1nc2ccccc2[nH]1)c1cccs1,-7%,2%,2%,10%,0%,0%
N=c1c2c(n(Cc3ccc(Cl)c(Cl)c3)c3c1CCC3)CCCC2,2.9µM*,?,23µM*,18µM*,2.6µM*,-3%
CCCCOc1ccc(C(=O)NCCOc2cccc(OC)c2)cc1,-18%,-13%,0%,0%,-22%,-18%
Cc1c(Cl)cccc1NC(=O)CSc1nc(=O)[nH]c2c1CCC2,-28%,-2%,/,/,-24%,-3%
COc1cccc(-n2c(SCC(=O)N3CCc4ccccc43)nnc2-c2c[nH]c3ccccc23)c1,16µM*,-1%,-8%,9%,23µM*,1%
O=S(=O)(c1cccs1)N1CCN(c2ccc(O)cc2)CC1,2.6µM*,0%,-30%,?,2.6µM*,-2%
COc1ccc(CNC(=O)c2ccc(-n3ccnc3)c3ccoc23)cc1OC,18µM*,-7%,2%,-4%,?,6%
CCC(=O)NNC(=S)NC(=O)c1ccc(C)cc1,?,?,-4%,-25%,10µM*,-21%
COc1ccc(C)cc1NC(=O)N1CCCc2ccccc21,?,-16%,-2%,17%,23µM*,-16%
Cc1ccc(C(=O)N2CCN(C(=O)c3ccc(C)cc3)C2)cc1,4%,-2%,5%,4%,?,-7%
CCOC(=O)N(C)[C@H]1C[C@H]2c3[nH]c4ccccc4c3CCN2C[C@H]1[C@H](C)O,?,-19%,-8%,-12%,?,1%
CC(C)(C)NC(=O)C(c1ccnc2ccccc12)n1c(=O)c(-c2ccco2)nc2ccccc21 (stereo not drawn),?,/,2%,0%,?,/
Cc1c(Cl)cccc1NC(=O)CCC(=O)NNC(=O)c1ccccc1Cl,1%,?,-12%,2%,-6%,-99%
Cc1cccc(Nc2ncc3c(n2)CC(c2ccco2)CC3=O)c1 (stereo not drawn),?,-20%,?,?,21µM*,-6%
CCSc1nnc(NC(=O)C(CC)(C(F)(F)F)C(F)(F)F)s1,?,?,?,?,18µM*,-29%
Cc1ccc(-c2nnc(OCc3nc4ccccc4n3C)c3ccccc23)cc1,?,0%,9%,0%,-20%,1%
CC1CCN(CC(=O)Nc2ccccc2C(=O)c2ccccc2)CC1,21µM*,-6%,0%,-2%,15µM*,-16%
SMILES,DT40 TDP1 CPT,TGFb inhibitor,HT1080NT lethal,HT1080 IDH1KD tx,TDP1 cell noCPT,HepG2 tox
CCC12CN3CC(C)(CN(C1)C3c1ccc(O)cc1O)C2=O (stereo not drawn),4%,?,/,/,4%,7%
Cn1ccc2c(-c3ccc(F)nc3)cc3c(c21)C1CCC3O1 (stereo not drawn),?,-10%,12%,20%,?,-11%
COc1ccc(OC)cc1,-3%,16%,2%,3%,-1%,1%
CCn1cc(CNC(=O)c2cc(COc3ccc(F)cc3F)on2)cn1,?,-32%,5%,0%,23µM*,-11%
O=[N+]([O-])c1ccc(COc2ccc(CN3CCOCC3)cc2)cc1,?,-4%,2%,2%,23µM*,-4%
CCc1nc(Nc2cccc(F)c2)c2oc3ccccc3c2n1,?,-10%,-2%,-16%,?,-22%
COC(=O)c1ccc(NC(=O)Cn2c(=O)oc3ccccc32)cc1,-14%,2%,/,/,-6%,-2%
COc1ccc(OC)c(NC(=O)CN2C(=O)C(C)N(c3ccc(C)cc3)C2=O)c1 (stereo not drawn),-26%,16%,2%,-1%,6%,7%
NC(=O)c1ccc(NC(=O)COC(=O)c2c3c(nc4ccccc24)/C(=C\c2cccs2)CCC3)cc1,?,-43%,-11%,-5%,21µM*,-28%
CCCCCCCC/C=C\CCCCCCCC(=O)OC[C@@H](O)[C@H]1OC[C@H](O)[C@H]1O,2%,/,/,/,3%,/
Cc1ccc(NC(=O)c2oc3ccccc3c2COC(C)C)cc1S(=O)(=O)N1CCOCC1,18µM*,-8%,-7%,-11%,23µM*,-3%
Cc1ccccc1OCCSCc1nc2ccccc2[nH]1,16µM*,?,-17%,-21%,?,-76%
